FUS suppressor: suppressors of FUS proteinopathy in yeast. S. cerevisiae FUS-expressing, growth rescue, OD600, 24 h. Potency, µM (top dose mostly 76.6 µM), actives largely listed as activators. 390,000 compounds, 0.24% hits; note: nearly all actives have a fitted effect of over 55% in size
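FUS-expressing yeast, raffinose-pregrown, induced in 2% galactose minimal medium at OD 0.005; compounds in a dilution series, 24hr at 30C. Growth restoration read as absorbance at 600 nm. CP55940 positive control, DMSO negative.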
mIDH1 inhibitor: blocks human mutant IDH1 R132H enzyme | O75874 | Potency, µM (titrated, usually from 76.6 µM), hits mostly inhibitors | 390,000 compounds, 0.093% hits | IDH1-R132H enzyme, NADPH consumption, diaphorase/resazurin fluorescence; note: nearly all actives have a fitted effect of over 65% in size
Target sequence (O75874 whole entry R132H, stated change not applied): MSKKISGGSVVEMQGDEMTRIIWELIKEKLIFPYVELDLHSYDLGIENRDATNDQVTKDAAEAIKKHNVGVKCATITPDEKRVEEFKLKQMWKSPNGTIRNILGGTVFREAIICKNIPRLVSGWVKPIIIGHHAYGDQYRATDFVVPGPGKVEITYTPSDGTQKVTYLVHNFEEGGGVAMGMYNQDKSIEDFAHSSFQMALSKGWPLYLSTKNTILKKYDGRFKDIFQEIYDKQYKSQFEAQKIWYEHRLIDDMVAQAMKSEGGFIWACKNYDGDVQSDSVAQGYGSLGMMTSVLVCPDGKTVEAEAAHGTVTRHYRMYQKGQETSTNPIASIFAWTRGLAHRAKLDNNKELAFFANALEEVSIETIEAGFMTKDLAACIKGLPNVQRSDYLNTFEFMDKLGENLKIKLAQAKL
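IDH1-R132H (0.5 ug/mL dispensed) in pH 7.5 Tris buffer was preincubated 30 min with compound, then given a substrate mix of 0.016 mM NADPH and 2 mM alpha-KG for 80 min at room temperature; remaining NADPH was read by diaphorase/resazurin fluorescence.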
LDHA block: inhibitors of human lactate dehydrogenase A; activity change, % (values are at about 110 or 230 µM); 480,000 compounds, 0.15% hits; AID 1347041; purified LDHA, NADH/diaphorase-resazurin fluorescence; hits give low values; in the data active = activity change below about -30%; inconclusive = mostly about -25% to -30%
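Human LDH5 (2 nM) was incubated with 0.06 mM NADH and 0.2 mM pyruvate for 5 min at room temperature in Tris pH 7.4. Remaining NADH was coupled through diaphorase/resazurin, and resorufin fluorescence was read at 0 and 20 min.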
Abeta rescue: compounds reversing amyloid beta toxicity in yeast; yeast expressing A-beta42, growth rescue, OD600, 48 h; response scale: 0% DMSO, 100% iron-clioquinol control; Potency, µM (series often up to 46.1 µM), hits mostly activators; 410,000 compounds, 0.063% hits; AID 1347071; note: nearly all actives have a fitted effect of over 55% in size
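Growth rescue measured by 600 nm absorbance after 48 h yeast culture at 30 C with compound. Values normalized between DMSO and an equimolar ferric chloride plus clioquinol control.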
TDP43 rescue: TDP-43 toxicity inhibition in yeast; TDP-43 expressing yeast growth rescue, BacTiter-Glo, 24 h; Potency, µM (titrated, usually from 46.1 µM), usual class: activators; 410,000 compounds, 1.8% hits; note: nearly all actives have a fitted effect of over 50% in size
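Luminescence from BacTiter-Glo reports growth of TDP-43-expressing yeast after 24 hr at 30 deg C with compound. Cells were raffinose-pregrown to mid-log, then seeded in galactose medium at OD600=0.02.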
aSyn yeast inh: alpha-synuclein toxicity inhibition in yeast; Yeast expressing alpha-synuclein, growth rescue, BacTiter-Glo, 24 h; Potency, µM (series often up to 46.1 µM), usual class: activators; 370,000 compounds, 0.14% hits; note: nearly all actives have a fitted effect of over 65% in size
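Screening used galactose-induced yeast with toxic alpha-synuclein levels, exposed to compound for 24 hr at 30 deg C. Cell growth, read with BacTiter-Glo luminescence, gave the measured signal.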
IDH1 autofl: autofluorescence interference, mutant IDH1 hit counter-screen; AID 623980; inhibition of signal, % at 51.2 µM; shares compounds with mIDH1 inhibitor; Resorufin detection reagent fluorescence interference, cell-free; 750 tested, under 10 active
IDH1 WT: wild-type IDH1 (human) inhibition counterscreen. WT IDH1 enzyme, NADPH diaphorase/resazurin fluorescence. Potency, µM (titrated, usually from 115 µM), hits mostly inhibitors. shares compounds with mIDH1 inhibitor. 750 compounds, 9% hits. AID 623995; note: nearly all actives have a fitted effect of over 55% in size
Target sequence (O75874 whole entry, looked up): as the sequence (O75874 whole entry R132H, stated change not applied) above, with H132R counted along it
mIDH1 confirm: mutant IDH1 (human) inhibition, confirmed | shares compounds with mIDH1 inhibitor | IDH1 R132H enzyme, NADPH diaphorase/resazurin fluorescence | 750 compounds, 83% hits | AID 624002 | Potency, µM (highest dose often 76.6 µM), actives largely listed as inhibitors; note: nearly all actives have a fitted effect of over 50% in size
Numbers stand for hits; [ ] = dose if it differs, or a comment. Sampled rows, rich in hits. Any-hit rate of the full collection: about 2%. Unless noted, calls come from the whole dose curve; as a rule, active = well fitted curve in the direction sought with a large enough effect; inconclusive = small, poorly fitted or top-dose-only effect, or another doubt; inactive = no such curve, though single readings can be large; an effect the other way counts as inactive or inconclusive.

CCC(=O)C1=C(c2ccc(Cl)cc2)N(C(=O)CC)n2c(C)nnc2S1 was read as FUS suppressor inactive, mIDH1 inhibitor 45µM, LDHA block inactive, Abeta rescue inactive, TDP43 rescue inactive, IDH1 autofl inactive, IDH1 WT inactive and mIDH1 confirm 14µM.
Screening CC(C)c1ccc(S(=O)(=O)N2CCN(CCC(=O)Nc3ccc(N(C)C)cc3)CC2)cc1 returned FUS suppressor inactive, mIDH1 inhibitor 46.5µM, LDHA block inactive, Abeta rescue inactive, TDP43 rescue inactive, aSyn yeast inh inactive, IDH1 autofl inactive, IDH1 WT inactive and mIDH1 confirm 22.4µM.
CCCCC(=O)N/N=C/c1ccc(-c2ccc([N+](=O)[O-])cc2)o1 was read as FUS suppressor inactive, mIDH1 inhibitor inactive, LDHA block inactive, Abeta rescue inactive, TDP43 rescue inactive and aSyn yeast inh inactive.
For COc1ccc(-c2nn3c(-c4ccc(F)cc4)nnc3s2)cc1 the results were FUS suppressor inactive, mIDH1 inhibitor inactive, LDHA block inactive, Abeta rescue inactive, TDP43 rescue inactive and aSyn yeast inh inactive.
Screening O=C(Nc1ccc(S(=O)(=O)N2CCOCC2)cc1)c1ccc2c(c1)S(=O)(=O)c1ccccc1C2=O returned FUS suppressor inactive, mIDH1 inhibitor inconclusive, LDHA block inactive, Abeta rescue inactive, TDP43 rescue inactive[9.22 µM], aSyn yeast inh inactive, IDH1 autofl inactive, IDH1 WT inactive and mIDH1 confirm 4µM.
For Cc1ccc(C(C(=O)NC2CCCCC2)N(Cc2ccco2)C(=O)Cn2cnc3ccccc32)cc1 (stereo not given) the results were FUS suppressor inactive, mIDH1 inhibitor 29µM, LDHA block inactive, Abeta rescue inactive, TDP43 rescue inactive, aSyn yeast inh inactive, IDH1 autofl inactive, IDH1 WT inactive and mIDH1 confirm 13µM.
For CN(c1ccccc1)S(=O)(=O)c1ccc(NC(=S)NC(=O)c2ccccc2)cc1 the results were FUS suppressor inconclusive, mIDH1 inhibitor inactive, LDHA block inactive, Abeta rescue inactive, TDP43 rescue inactive and aSyn yeast inh inactive.
For O=C(Nc1nc(-c2ccccn2)cs1)C1CC(=O)N(c2ccccc2Cl)C1 (stereo not given) the results were LDHA block inactive.
For COc1cc(C2(c3ccc(O)c(OC)c3)C(=O)Nc3c(Br)cc(Br)cc32)ccc1O the results were FUS suppressor inactive, mIDH1 inhibitor 52µM, LDHA block inactive, Abeta rescue inactive, TDP43 rescue inactive, aSyn yeast inh inactive, IDH1 autofl inactive, IDH1 WT inconclusive and mIDH1 confirm 40µM.
For CN(CC(=O)Nc1ccccc1Cl)CC(=O)N(CCC#N)c1ccccc1 the results were LDHA block inactive.
Screening COc1ccc(Nc2nc(-c3ccc(OC)cc3)cs2)cc1 returned FUS suppressor inactive, mIDH1 inhibitor inactive, LDHA block inactive, Abeta rescue inactive, TDP43 rescue inactive and aSyn yeast inh inactive.
Screening Cc1ccc(N(C(=O)c2snc(C(N)=O)c2N)C(C(=O)NC2CCCC2)c2ccco2)cc1 (stereo not given) returned FUS suppressor inconclusive, mIDH1 inhibitor inconclusive, LDHA block inactive, Abeta rescue inactive, TDP43 rescue inactive, aSyn yeast inh inactive, IDH1 autofl inactive, IDH1 WT inactive and mIDH1 confirm 28.2µM.
`Fc1ccc(-c2ccnc3nc(N4CCN(c5ccccc5)CC4)nn23)cc1` gave FUS suppressor inactive, mIDH1 inhibitor inactive, LDHA block inactive, Abeta rescue inactive and TDP43 rescue inactive.
`COc1cc(C(=S)N2CCN(C(c3ccccc3)c3ccccc3)CC2)cc(OC)c1O` gave FUS suppressor inconclusive, mIDH1 inhibitor inconclusive, LDHA block inactive, Abeta rescue inactive, TDP43 rescue inactive, aSyn yeast inh inactive, IDH1 autofl inactive, IDH1 WT inactive and mIDH1 confirm 22µM.
For O=C(Cn1ccccc1=O)Nc1ccc(Cl)cc1Cl the results were LDHA block inactive.
For O=C(COC(=O)Cc1ccc(Cl)cc1Cl)Nc1ccc(OC(F)F)cc1 the results were mIDH1 inhibitor inactive, LDHA block inactive, Abeta rescue inactive, TDP43 rescue inactive and aSyn yeast inh inactive.
N#C/C(=C/c1cccc(F)c1)C(=O)c1c[nH]c2cc(F)ccc12 was read as LDHA block inactive.
`CC1(C(=O)Nc2ccc3c(c2)OCO3)CCN1C(=O)C1(c2ccc(Cl)cc2)CC1` (stereo not given) gave FUS suppressor inconclusive, LDHA block inactive, Abeta rescue inactive, TDP43 rescue inactive and aSyn yeast inh inactive.
Screening COc1ccc(-n2cc(-c3ccccc3)c3c(NC4CCCC4)ncnc32)cc1 returned FUS suppressor inactive, mIDH1 inhibitor 32µM, LDHA block inactive, Abeta rescue inactive, TDP43 rescue 22µM, IDH1 autofl inactive, IDH1 WT inactive and mIDH1 confirm 14µM.
Cn1c(COc2ccccc2)nnc1SCC(=O)Nc1ccc(S(=O)(=O)Nc2nccs2)cc1 was read as FUS suppressor inactive.
Cc1oc(-c2ccccc2)nc1C(=O)OCC(=O)NCc1ccc(Cl)cc1 was read as FUS suppressor inactive, mIDH1 inhibitor inactive, LDHA block inactive, Abeta rescue inactive, TDP43 rescue inactive and aSyn yeast inh inactive.
CCc1c(C)sc(NC(=O)/C=C/c2c(F)cccc2Cl)c1C#N was read as LDHA block inactive.
`Cc1ccc(NC(=O)CNc2nc(Nc3ccc(C)cc3)nc(Nc3ccc(C)cc3)n2)cc1` gave LDHA block inactive.
CC1(c2ccccc2)NC(=O)N(NC(=O)c2n[nH]c(=O)c3ccccc23)C1=O (stereo not given) was read as LDHA block inactive.
